Three sequences from paper PMC11006913 can be followed below.

What all share (experiment): PBM; 200 nM protein, PBS
Holding throughout (conditions): dsDNA, one strand shown

In one assay the target is T1, VENTX (Homo sapiens, UniProt O95231 78-163, R121Q).
T1 sequence: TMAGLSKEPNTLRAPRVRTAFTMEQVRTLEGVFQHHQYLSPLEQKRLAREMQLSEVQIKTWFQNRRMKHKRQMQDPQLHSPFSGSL

In assay [1] the target is HOXA4 (Homo sapiens, UniProt Q00056 201-287, W262R).
In assay [2] the target is HOXA7 (Homo sapiens, UniProt P31268 116-202).
Sequence of HOXA7 (Homo sapiens, UniProt P31268 116-202) (P31268 116-202): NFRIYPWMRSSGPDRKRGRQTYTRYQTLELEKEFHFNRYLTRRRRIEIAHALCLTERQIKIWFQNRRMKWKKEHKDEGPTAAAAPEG
In assay [3] the target is ALX4 (Homo sapiens, UniProt Q9H161 200-286).
Sequence of ALX4 (Homo sapiens, UniProt Q9H161 200-286) (Q9H161 200-286): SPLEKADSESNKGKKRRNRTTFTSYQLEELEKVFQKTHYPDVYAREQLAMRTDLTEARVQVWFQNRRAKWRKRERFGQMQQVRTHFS
Assay [4] addresses PRRX1 (Homo sapiens, UniProt P54821 80-166, F113S).
Assay [5] concerns the target HOXB6 (Homo sapiens, UniProt P17509 132-218, K202E).
Assay [6] has as its target ALX4 (Homo sapiens, UniProt Q9H161 200-286, Q225E).
For assay [7], the target named is HOXA2 (Homo sapiens, UniProt O43364 129-215, R185T).
Sequence of HOXA2 (Homo sapiens, UniProt O43364 129-215, R185T) (O43364 129-215 R185T): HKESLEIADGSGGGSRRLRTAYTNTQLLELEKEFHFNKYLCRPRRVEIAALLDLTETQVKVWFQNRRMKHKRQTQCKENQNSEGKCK
In assay [8] the target is MSX2 (Homo sapiens, UniProt P35548 130-214, R199I).
Sequence of MSX2 (Homo sapiens, UniProt P35548 130-214, R199I) (P35548 130-214 R199I): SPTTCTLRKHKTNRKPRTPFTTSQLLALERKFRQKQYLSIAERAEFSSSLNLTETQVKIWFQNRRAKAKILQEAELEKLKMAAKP
The target in assay [9] is HOXA2 (Homo sapiens, UniProt O43364 129-215, R185K).
Sequence of HOXA2 (Homo sapiens, UniProt O43364 129-215, R185K) (O43364 129-215 R185K): as the sequence (O43364 129-215 R185T) above, with T57K counted along it
The target in assay [10] is HOXA4 (Homo sapiens, UniProt Q00056 201-287).
Sequence of HOXA4 (Homo sapiens, UniProt Q00056 201-287) (Q00056 201-287): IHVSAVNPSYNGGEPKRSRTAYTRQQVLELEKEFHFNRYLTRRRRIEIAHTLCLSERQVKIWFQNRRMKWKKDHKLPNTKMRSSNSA
The target in assay [11] is MSX2 (Homo sapiens, UniProt P35548 130-214).
Sequence of MSX2 (Homo sapiens, UniProt P35548 130-214) (P35548 130-214): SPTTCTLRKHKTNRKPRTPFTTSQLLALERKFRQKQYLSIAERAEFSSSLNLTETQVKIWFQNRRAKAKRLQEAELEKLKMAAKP
In assay [12] the target is MSX2 (Homo sapiens, UniProt P35548 130-214, F161Y).
Sequence of MSX2 (Homo sapiens, UniProt P35548 130-214, F161Y) (P35548 130-214 F161Y): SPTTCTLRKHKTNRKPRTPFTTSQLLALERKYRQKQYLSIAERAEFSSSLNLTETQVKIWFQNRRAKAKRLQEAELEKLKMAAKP
Assay [13] concerns the target VAX1 (Homo sapiens, UniProt Q5SQQ9 86-172, T142I).
Assay [14] addresses HOXA7 (Homo sapiens, UniProt P31268 116-202, W177C).
The target in another assay is ALX1 (Homo sapiens, UniProt Q15699 118-204).
Sequence of ALX1 (Q15699 118-204): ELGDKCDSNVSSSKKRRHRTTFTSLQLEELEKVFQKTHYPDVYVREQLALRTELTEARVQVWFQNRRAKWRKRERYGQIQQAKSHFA
The target in assay [15] is HOXA4 (Homo sapiens, UniProt Q00056 201-287, W262F).
Sequence of HOXA4 (Homo sapiens, UniProt Q00056 201-287, W262F) (Q00056 201-287 W262F): as the sequence (Q00056 201-287) above, with W62F counted along it
The target of assay [16] is PRRX1 (Homo sapiens, UniProt P54821 80-166).
Sequence of PRRX1 (Homo sapiens, UniProt P54821 80-166) (P54821 80-166): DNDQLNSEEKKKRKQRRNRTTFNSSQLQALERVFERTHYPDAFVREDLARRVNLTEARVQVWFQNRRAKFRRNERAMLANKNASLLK
The target in assay [17] is VAX1 (Homo sapiens, UniProt Q5SQQ9 86-172, K157R).
Sequence of VAX1 (Homo sapiens, UniProt Q5SQQ9 86-172, K157R) (Q5SQQ9 86-172 K157R): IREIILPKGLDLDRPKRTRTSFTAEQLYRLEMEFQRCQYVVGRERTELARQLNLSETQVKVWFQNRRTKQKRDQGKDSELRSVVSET
Assay [18] addresses HOXB6 (Homo sapiens, UniProt P17509 132-218).

Sequence of VAX1 (Homo sapiens, UniProt Q5SQQ9 86-172, T142I) (Q5SQQ9 86-172 T142I): as the sequence (Q5SQQ9 86-172 K157R) above, with T57I, R72K counted along it
Sequence of PRRX1 (Homo sapiens, UniProt P54821 80-166, F113S) (P54821 80-166 F113S): as the sequence (P54821 80-166) above, with F34S counted along it
Sequence of HOXB6 (Homo sapiens, UniProt P17509 132-218, K202E) (P17509 132-218 K202E): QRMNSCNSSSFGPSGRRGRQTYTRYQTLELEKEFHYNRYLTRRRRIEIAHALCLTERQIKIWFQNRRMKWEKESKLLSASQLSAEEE
Sequence of HOXA4 (Homo sapiens, UniProt Q00056 201-287, W262R) (Q00056 201-287 W262R): as the sequence (Q00056 201-287) above, with W62R counted along it
Sequence of HOXB6 (Homo sapiens, UniProt P17509 132-218) (P17509 132-218): as the sequence (P17509 132-218 K202E) above, with E71K counted along it
Sequence of ALX4 (Homo sapiens, UniProt Q9H161 200-286, Q225E) (Q9H161 200-286 Q225E): as the sequence (Q9H161 200-286) above, with Q26E counted along it
Sequence of HOXA7 (Homo sapiens, UniProt P31268 116-202, W177C) (P31268 116-202 W177C): as the sequence (P31268 116-202) above, with W62C counted along it

In the case of CGTAATTA, the binding signal with VENTX is 12.2 upbm affinity estimate (log intensity, higher = more binding, comparable within an allelic series); in the assay with HOXA4 [1], 10.7 upbm affinity estimate (log intensity, higher = more binding, comparable within an allelic series); with HOXA7 [2] it was 12 upbm affinity estimate (log intensity, higher = more binding, comparable within an allelic series); with ALX4 [3] it was 14.2 upbm affinity estimate (log intensity, higher = more binding, comparable within an allelic series); in the assay with PRRX1 [4] it was 11.5 upbm affinity estimate (log intensity, higher = more binding, comparable within an allelic series); in the assay with HOXB6 [5], 10.2 upbm affinity estimate (log intensity, higher = more binding, comparable within an allelic series). Also, the binding signal was 13.5 upbm affinity estimate (log intensity, higher = more binding, comparable within an allelic series) with ALX4 [6]; 13.9 upbm affinity estimate (log intensity, higher = more binding, comparable within an allelic series) in the assay with HOXA2 [7]; 12.9 upbm affinity estimate (log intensity, higher = more binding, comparable within an allelic series) with MSX2 [8]; 14 upbm affinity estimate (log intensity, higher = more binding, comparable within an allelic series) in the assay with HOXA2 [9]; 14.2 upbm affinity estimate (log intensity, higher = more binding, comparable within an allelic series) with HOXA4 [10]; 14 upbm affinity estimate (log intensity, higher = more binding, comparable within an allelic series) with MSX2 [11]. Moreover, the binding signal with MSX2 [12] is 13.6 upbm affinity estimate (log intensity, higher = more binding, comparable within an allelic series); with VAX1 [13] it was 13.6 upbm affinity estimate (log intensity, higher = more binding, comparable within an allelic series); in the assay with HOXA7 [14], 8.91 upbm affinity estimate (log intensity, higher = more binding, comparable within an allelic series); in the assay with ALX1, 12.7 upbm affinity estimate (log intensity, higher = more binding, comparable within an allelic series); in the assay with HOXA4 [15] it was 12.3 upbm affinity estimate (log intensity, higher = more binding, comparable within an allelic series); with PRRX1 [16] it was 13.5 upbm affinity estimate (log intensity, higher = more binding, comparable within an allelic series). For the same sequence, the binding signal was 13.7 upbm affinity estimate (log intensity, higher = more binding, comparable within an allelic series) with VAX1 [17] and 12.4 upbm affinity estimate (log intensity, higher = more binding, comparable within an allelic series) with HOXB6 [18].
Turning to GCTAATTA, the binding signal with VENTX was 13 upbm affinity estimate (log intensity, higher = more binding, comparable within an allelic series); in the assay with HOXA4 [1], 10.8 upbm affinity estimate (log intensity, higher = more binding, comparable within an allelic series); with HOXA7 [2] it was 12.1 upbm affinity estimate (log intensity, higher = more binding, comparable within an allelic series); in the assay with ALX4 [3], 14.6 upbm affinity estimate (log intensity, higher = more binding, comparable within an allelic series); with PRRX1 [4], 12 upbm affinity estimate (log intensity, higher = more binding, comparable within an allelic series); with HOXB6 [5], 10.1 upbm affinity estimate (log intensity, higher = more binding, comparable within an allelic series). Moreover, the binding signal with ALX4 [6] was 14.4 upbm affinity estimate (log intensity, higher = more binding, comparable within an allelic series); in the assay with HOXA2 [7], 14.2 upbm affinity estimate (log intensity, higher = more binding, comparable within an allelic series); in the assay with MSX2 [8] it was 13.5 upbm affinity estimate (log intensity, higher = more binding, comparable within an allelic series); with HOXA2 [9], 14.1 upbm affinity estimate (log intensity, higher = more binding, comparable within an allelic series); in the assay with HOXA4 [10], 14.3 upbm affinity estimate (log intensity, higher = more binding, comparable within an allelic series); with MSX2 [11], 14.3 upbm affinity estimate (log intensity, higher = more binding, comparable within an allelic series). For the same sequence, the binding signal with MSX2 [12] was 13.8 upbm affinity estimate (log intensity, higher = more binding, comparable within an allelic series); with VAX1 [13], 14.1 upbm affinity estimate (log intensity, higher = more binding, comparable within an allelic series); with HOXA7 [14] it was 8.89 upbm affinity estimate (log intensity, higher = more binding, comparable within an allelic series); in the assay with ALX1, 13.1 upbm affinity estimate (log intensity, higher = more binding, comparable within an allelic series); in the assay with HOXA4 [15], 13 upbm affinity estimate (log intensity, higher = more binding, comparable within an allelic series); in the assay with PRRX1 [16] it was 13.7 upbm affinity estimate (log intensity, higher = more binding, comparable within an allelic series). The binding signal in the assay with VAX1 [17] was 14.2 upbm affinity estimate (log intensity, higher = more binding, comparable within an allelic series); with HOXB6 [18], 12.5 upbm affinity estimate (log intensity, higher = more binding, comparable within an allelic series).
Turning to CTAATTAA, the binding signal in the assay with VENTX is 12.7 upbm affinity estimate (log intensity, higher = more binding, comparable within an allelic series); in the assay with HOXA4 [1], 11 upbm affinity estimate (log intensity, higher = more binding, comparable within an allelic series); in the assay with HOXA7 [2], 11.9 upbm affinity estimate (log intensity, higher = more binding, comparable within an allelic series); with ALX4 [3] it was 14.4 upbm affinity estimate (log intensity, higher = more binding, comparable within an allelic series); with PRRX1 [4] it was 12.1 upbm affinity estimate (log intensity, higher = more binding, comparable within an allelic series); with HOXB6 [5], 10.1 upbm affinity estimate (log intensity, higher = more binding, comparable within an allelic series). For the same sequence, the binding signal with ALX4 [6] was 14.4 upbm affinity estimate (log intensity, higher = more binding, comparable within an allelic series); with HOXA2 [7], 13.8 upbm affinity estimate (log intensity, higher = more binding, comparable within an allelic series); with MSX2 [8] it was 13.3 upbm affinity estimate (log intensity, higher = more binding, comparable within an allelic series); with HOXA2 [9], 13.8 upbm affinity estimate (log intensity, higher = more binding, comparable within an allelic series); with HOXA4 [10], 14.2 upbm affinity estimate (log intensity, higher = more binding, comparable within an allelic series); with MSX2 [11], 14.1 upbm affinity estimate (log intensity, higher = more binding, comparable within an allelic series). In addition, the binding signal was 13.7 upbm affinity estimate (log intensity, higher = more binding, comparable within an allelic series) with MSX2 [12]; 13.8 upbm affinity estimate (log intensity, higher = more binding, comparable within an allelic series) with VAX1 [13]; 8.82 upbm affinity estimate (log intensity, higher = more binding, comparable within an allelic series) with HOXA7 [14]; 12.9 upbm affinity estimate (log intensity, higher = more binding, comparable within an allelic series) in the assay with ALX1; 12.7 upbm affinity estimate (log intensity, higher = more binding, comparable within an allelic series) in the assay with HOXA4 [15]; 13.7 upbm affinity estimate (log intensity, higher = more binding, comparable within an allelic series) in the assay with PRRX1 [16]. The binding signal with VAX1 [17] is 13.8 upbm affinity estimate (log intensity, higher = more binding, comparable within an allelic series); with HOXB6 [18], 12.2 upbm affinity estimate (log intensity, higher = more binding, comparable within an allelic series).
